This passage reports growth results from PubChem BioAssay (NCI).

Among the test systems are HCT-15 colon; HT29 colon; SNB-75 CNS; SNB-19 CNS; PC-3 prostate; SK-MEL-5 melanoma; UACC-62 melanoma; LOX IMVI melanoma; SK-MEL-28 melanoma; SK-MEL-2 melanoma; EKVX NSCLC; SN12C renal; UO-31 renal; TK-10 renal; ACHN renal; CAKI-1 renal; A498 renal; CCRF-CEM leukemia; U251 CNS; MOLT-4 leukemia.
Holding throughout (assay): NCI-60 one-dose screen, 48 h (100 = growth as untreated, 0 = no growth, -100 = all killed)
What all share (conditions): 10 µM

About 83,000 compounds went through this panel and 20% of them were active in at least one assay; those are over-represented in the sample as a whole.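 Compound tested at a single concentration for 48 hours in 96-well plates; a percent growth value below 10 was scored as active.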 A number with no mark means an inactive call. Calls of active or inactive are those of the source.

In the case of `COc1ccc2[nH]c(O)c(N=NC(=O)COc3ccc(NC(=O)Nc4ccc(Cl)cc4)cc3)c2c1`, the growth in the test on HCT-15 colon was 99.5%; in the test on HT29 colon, 8.21% (active); in the test with SNB-75 CNS, 42.8%; with SNB-19 CNS it was 3.67% (active); in the test on PC-3 prostate, 18%; in the test with SK-MEL-5 melanoma, 32.2%. The growth with UACC-62 melanoma is -30.2% (active); in the test on LOX IMVI melanoma, -59.7% (active); in the test on SK-MEL-28 melanoma it was -72.3% (active); in the test on SK-MEL-2 melanoma, -8.16% (active); in the test with EKVX NSCLC it was 84.8%; in the test on SN12C renal, 15.9%. For the same compound, the growth in the test with UO-31 renal was 90.3%; with TK-10 renal, 106%; in the test on ACHN renal, 100%; in the test with CAKI-1 renal it was 99.7%; in the test on A498 renal, 135%; in the test on CCRF-CEM leukemia it was 8.83% (active).

`O=C(Nc1ccccc1)Nc1nc2ccccc2s1`: the growth in the test on HCT-15 colon was 66.7%; in the test on HT29 colon it was 89.4%; in the test with SNB-75 CNS it was 109%; in the test with SNB-19 CNS, 89.7%; in the test on U251 CNS it was 95.9%; in the test on PC-3 prostate, 67.3%. The growth is 48.3% in the test on UACC-62 melanoma; 83.2% in the test on LOX IMVI melanoma; 41.4% in the test on SK-MEL-28 melanoma; 92.9% in the test with SK-MEL-2 melanoma; 64.1% in the test with EKVX NSCLC; 88.9% in the test on SN12C renal. Further, the growth in the test with UO-31 renal is 57.5%; in the test with TK-10 renal it was 95.4%; in the test on ACHN renal it was 82.2%; in the test with CAKI-1 renal it was 76.7%; in the test with A498 renal it was 129%; in the test on CCRF-CEM leukemia, 67.5%.

Consider `Cc1ccc(C(=O)N/C(=C2/OCCN2C)[P+](c2ccccc2)(c2ccccc2)c2ccccc2)cc1`, for which the growth in the test with HCT-15 colon was 110%; in the test on HT29 colon, 59.7%; in the test on SNB-75 CNS it was 99.9%; in the test on SNB-19 CNS it was 74.1%; with U251 CNS, 75.5%; in the test with PC-3 prostate, 62.5%. For the same compound, the growth is 48.2% with UACC-62 melanoma; 44.8% in the test on LOX IMVI melanoma; 72.2% in the test on SK-MEL-28 melanoma; 81.1% in the test with SK-MEL-2 melanoma; 75.4% in the test with EKVX NSCLC; 86% with SN12C renal. Moreover, the growth in the test on UO-31 renal was 85.4%; in the test with TK-10 renal it was 102%; in the test with ACHN renal it was 114%; in the test with CAKI-1 renal, 102%; in the test with A498 renal, 122%; in the test on CCRF-CEM leukemia, 73.5%. For the same compound, the growth in the test with MOLT-4 leukemia is 84.4%.

Consider `COc1cccc(C(N)=Nc2ccc(OCCCCCCn3cncn3)cc2)c1`, for which the growth is 16.8% in the test with HCT-15 colon; -27.9% (active) in the test with HT29 colon; 54.4% in the test on SNB-75 CNS; 37.6% in the test with SNB-19 CNS; 10.3% in the test on U251 CNS; 34.4% in the test with PC-3 prostate. The growth with UACC-62 melanoma is 36.4%; in the test with LOX IMVI melanoma, 36%; in the test with SK-MEL-28 melanoma it was 51.4%; with SK-MEL-2 melanoma, 27.3%; in the test on SN12C renal, 30.2%; with UO-31 renal, 45.4%. For the same compound, the growth was 64.3% with TK-10 renal; 45% in the test on ACHN renal; 39.1% in the test on CAKI-1 renal; 113% with A498 renal; 10.4% with CCRF-CEM leukemia.

In the case of `CC(=O)Nc1ccc(-c2cn(-c3cccc(C(=O)Nc4cc(C(F)(F)F)cc(C(F)(F)F)c4)c3)nn2)cn1`, the growth was -40.5% (active) with HCT-15 colon; -37.4% (active) in the test with HT29 colon; -6.74% (active) in the test with SNB-75 CNS; -42.4% (active) with SNB-19 CNS; -66.2% (active) with U251 CNS; -59.5% (active) in the test on PC-3 prostate. For the same compound, the growth was -46.2% (active) in the test with UACC-62 melanoma; -100% (active) in the test on LOX IMVI melanoma; -38.6% (active) in the test with SK-MEL-2 melanoma; -25.7% (active) in the test on EKVX NSCLC; -50.1% (active) in the test on SN12C renal; 1.1% (active) with UO-31 renal. In addition, the growth in the test with TK-10 renal is -10.4% (active); in the test with ACHN renal it was -26.2% (active); in the test with CAKI-1 renal it was -44.3% (active); in the test on A498 renal it was -30.2% (active); in the test on CCRF-CEM leukemia, -25.4% (active); in the test on MOLT-4 leukemia, -37.1% (active).

For `Cc1ccc(-c2nc(Nc3ccc(S(N)(=O)=O)cc3)c3ccccc3n2)cc1`, the growth with HCT-15 colon is 1.3% (active); in the test on HT29 colon, 14.6%; in the test on SNB-75 CNS, 87.6%; in the test on SNB-19 CNS, 60.6%; in the test on U251 CNS it was 49.7%; in the test with PC-3 prostate it was 39.5%. Further, the growth in the test on UACC-62 melanoma was 78.5%; in the test on SK-MEL-28 melanoma it was 75.8%; in the test with SK-MEL-2 melanoma, 99.9%; in the test with EKVX NSCLC it was 65.9%; with SN12C renal, 68.7%; in the test on UO-31 renal, 54.5%. Further, the growth was 104% in the test with TK-10 renal; 42.8% in the test with ACHN renal; 36.5% with CAKI-1 renal; 61.3% in the test on A498 renal; 25.7% in the test on CCRF-CEM leukemia; 11.2% in the test with MOLT-4 leukemia.

In the case of `OCc1[nH]nc2cc(Nc3ncc4ccc(Br)c(OC5CCC(O)CC5)c4n3)ccc12` (stereo unspecified), the growth in the test on HCT-15 colon was -5.87% (active); in the test on HT29 colon, -41.1% (active); with SNB-75 CNS, -44.1% (active); with SNB-19 CNS, 6.37% (active); in the test on U251 CNS, 8.55% (active); in the test on PC-3 prostate, 9.54% (active). The growth is -89.2% (active) in the test on UACC-62 melanoma; -81.5% (active) in the test on LOX IMVI melanoma; -68.7% (active) in the test on SK-MEL-28 melanoma; -75.8% (active) with SK-MEL-2 melanoma; -27.8% (active) in the test with EKVX NSCLC; 1.92% (active) with SN12C renal. The growth in the test on UO-31 renal is -27.2% (active); in the test with TK-10 renal, -89.6% (active); with ACHN renal, 0.365% (active); in the test with CAKI-1 renal it was -17.2% (active); with A498 renal, -26.7% (active); in the test on CCRF-CEM leukemia, 0.234% (active). The growth in the test with MOLT-4 leukemia was 1.17% (active).

As for `NS(=O)(=O)c1ccc(NC(=O)CSc2ccc(-c3ccc(Cl)cc3)nn2)c(Br)c1`, the growth is 54.1% in the test with HCT-15 colon; 64.7% in the test with HT29 colon; 42.3% with SNB-75 CNS; 27% with SNB-19 CNS; -25.6% (active) in the test on U251 CNS; 35.7% in the test with PC-3 prostate. Also, the growth in the test on UACC-62 melanoma was 65.4%; in the test with LOX IMVI melanoma, 19.7%; in the test on SK-MEL-28 melanoma, 79.5%; in the test with SK-MEL-2 melanoma it was 82.9%; in the test with EKVX NSCLC, 47.4%; in the test on SN12C renal it was 39.1%. Further, the growth was 91% in the test with UO-31 renal; 94.6% with TK-10 renal; 24.7% in the test on ACHN renal; 67% with CAKI-1 renal; 0.192% (active) in the test with A498 renal; 83.7% in the test with CCRF-CEM leukemia. Further, in the test with MOLT-4 leukemia, the growth is 90.6%.
